Measured values as given in PubChem BioAssay AID2061319 (National Center for Advancing Translational Sciences (NCATS), 2025).
Inconclusive results are not listed. Values without a mark were called inactive. Calls of active or inactive are those of the source. Calls come from the whole dose curve; as a rule, active = well fitted inhibition curve with a large enough effect; inconclusive = small, poorly fitted or top-dose-only effect; inactive = flat fitted curve, though single readings scatter. Square brackets hold non-standard residues; d marks the D form. Peptide text beside a SMILES is read from it. Dolaproine = CO[C@@H]([C@@H]1CCCN1)[C@@H](C)C(=O)O; Dil = CC[C@H](C)[C@H](NC)[C@@H](CC(=O)O)OC; NMeV = CN[C@H](C(=O)O)C(C)C

Assay: Identification of antibody-drug conjugate (ADC) payloads which are substrates of ATP-binding cassette drug efflux transporters: ABCG2-H460-MX20 cell line with Ko143
Conditions: H460-MX20 (ABCG2) + Ko143, CellTiter-Glo viability, 48 h; series mostly up to 28.7 µM; activity change, negative = cytotoxicity: at the top concentration
Excerpt: Antibody-drug conjugates (ADCs) feature an antibody recognizing a specific protein joined to a potent toxic payload. Numerous antibody-drug conjugates have received FDA approval; however, clinical resistance arises. Resistance mechanisms include decreased expression or mutation of the antibody target, impaired payload release, or increased expression of ATP-binding cassette (ABC) efflux transporters associated with multidrug resistance. We therefore sought to characterize the interaction of ABC multidrug transporters with ADC payloads. We performed a high-throughput screen with 27 common ADC payloads using cells lines expressing ABC transporters P-glycoprotein (P-gp, encoded by ABCB1) or ABCG2 (encoded by ABCG2). Confirmatory assays were also performed using cells transfected to express P-gp, ABCG2, or MRP1 (encoded by ABCC1). Several commonly used ADC payloads were substrates of P-gp, including calicheamicin gamma1, monomethyl auristatin E, DM1, and DM4. All the pyrrolobenzodiazepines tested - SJG136, SGD-1882, SG2057, and SG3199 - were substrates of P-gp, ABCG2, and MRP1. […] These findings highlight the risk of transporter-mediated resistance with certain ADC payloads and underscore the importance of selecting payloads that evade ABC transporter recognition in future ADC development.
HEK-293 cells were transfected with empty vector (pcDNA) or vector containing the human ABCB1 (MDR-19), ABCG2 (R-5), or ABCC1 gene (MRP1) and were maintained in EMEM with 2 mg/mL G418 added to maintain transporter expression. The HeLa derivative KB-3-1 and the P-gp overexpressing KB-8-5-11 subline were maintained in DMEM; KB-8-5-11 additionally received 100 ng/mL colchicine. H460 parental cells were obtained from the Division of Cancer Treatment and Diagnosis Tumor Repository, National Cancer Institute at Frederick, MD and were cultured in RPMI. The ABCG2 expressing subline H460 MX20 was generated by selecting H460 cells in 20 nM mitoxantrone. Media in all cases was supplemented with 10% FBS and 1% penicillin-streptomycin. We explored 27 common ADC payloads, in two orthogonal, paired cell line sets-a drug selected and transfected set for each transporter--to identify substrates of the ABC transporters P-gp and ABCG2. Compounds were sourced from Levena Biopharma (San Diego, CA), Selleck Chem (Houston, TX), ChemieTek (Indianapolis, IN), or Microsource Discovery Systems (Gaylordsville, CT). Screening was performed as previously described. Briefly, cells were plated at a density of 500 cells/well in 1536 well plates with compounds added using a 1536-head pin tool (Kalypsys, San Diego CA). Cells were incubated with cytotoxic drugs and processed with CellTiter Glo reagent (Promega, Madison, WI) to determine viability after 48 hours. P-gp substrates were identified by comparing compound activity between paired sets of low-expressing (sensitive) and over-expressing (resistant) cell lines.

Structure (SMILES) | Potency | activity change, negative = cytotoxicity [%]
CCc1c2c(nc3ccc(O)cc13)-c1cc3c(c(=O)n1C2)COC(=O)[C@]3(O)CC | 150 nM (active) | –
CN(C)CCOc1ccc2[nH]c(C(=O)N3C[C@@H](CCl)c4c3cc(O)c3ccccc43)cc2c1 | 0.5 nM (active) | –
CC[C@H](C)[C@@H]([C@H](N)CC(=O)N1CCC[C@H]1[C@H](OC)[C@@H](C)C(=O)N[C@@H](Cc1ccccc1)c1nccs1)N(C)C(=O)[C@@H](NC(=O)[C@@H](NC)C(C)C)C(C)C | – | -17.3
CC[C@H](C)[C@@H]([C@@H](CC(=O)N1CCC[C@H]1[C@H](OC)[C@@H](C)C(=O)N[C@@H](Cc1ccccc1)C(=O)O)OC)N(C)C(=O)[C@@H](NC(=O)[C@@H](NC)C(C)C)C(C)C (H-[NMeV]V[Dil][Dolaproine]F-OH) | 15000 nM (active) | –
COc1cccc2c1C(=O)c1c(O)c3c(c(O)c1C2=O)C[C@@](O)(C(=O)CO)C[C@@H]3O[C@H]1C[C@H]2[C@H](O[C@@H]3[C@@H](OC)OCCN32)[C@H](C)O1 | 0.2 nM (active) | –
COc1cccc2c1C(=O)c1c(O)c3c(c(O)c1C2=O)C[C@@](O)(C(=O)CO)C[C@@H]3O[C@H]1C[C@H](N)[C@H](O)[C@H](C)O1 | 598 nM (active) | –
CCN[C@H]1CO[C@@H](O[C@H]2[C@H](O[C@H]3C#C/C=C\C#C[C@]4(O)CC(=O)C(NC(=O)OC)=C3/C4=C\CSSSC)O[C@H](C)[C@@H](NO[C@H]3C[C@H](O)[C@H](SC(=O)c4c(C)c(I)c(O[C@@H]5O[C@@H](C)[C@H](O)[C@@H](OC)[C@H]5O)c(OC)c4OC)[C@@H](C)O3)[C@@H]2O)C[C@@H]1OC | 3.8 nM (active) | –
CCN(C(C)=O)[C@H]1CO[C@@H](O[C@H]2[C@H](O[C@H]3C#C/C=C\C#C[C@]4(O)CC(=O)C(NC(=O)OC)=C3/C4=C\CSSSC)O[C@H](C)[C@@H](NO[C@H]3C[C@H](O)[C@H](SC(=O)c4c(C)c(I)c(O[C@@H]5O[C@@H](C)[C@H](O)[C@@H](OC)[C@H]5O)c(OC)c4OC)[C@@H](C)O3)[C@@H]2O)C[C@@H]1OC | 13.4 nM (active) | –
CC(C)(C)OC(=O)Nc1ccc2[nH]c(C(=O)N3C[C@@H](CCl)c4c3cc(O)c3ccccc43)cc2c1 | 6.7 nM (active) | –
COC(=O)c1cc2c3c(cc(O)c2[nH]1)N(C(=O)c1cc2cc(OC)c(OC)c(OC)c2[nH]1)CC3CCl (stereo not given) | 0.8 nM (active) | –
